Screening results as filed in PubChem.
The list is not random: actives were taken first. Their share in the collection is about 18%.
TDP1 cell CPT: growth inhibition of DT40 Tdp1-/-;hTDP1 cells with camptothecin (screen for TDP1 inhibitors); chicken DT40 Tdp1-/-;hTDP1 cells + 20 nM CPT, ATP luminescence, 48 h; Potency, µM (top dose mostly 46.2 µM), for the others: at the highest dose activity change, negative = growth inhibition, hits mostly inhibitors; 420,000 tested, 12% active; AID 686979; further: nearly all actives have a fitted effect of over 55% in size
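Cell growth measured by CellTiter-Glo luminescence after a minimum 48 h, 37 C compound exposure with 20 nM CPT in Tdp1-knockout DT40 cells stably expressing hTDP1, seeded 400/well; qHTS titration format.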
GCN5L2 inh: GCN5L2 (KAT2A) acetyltransferase inhibition; Q92830; GCN5L2 HAT assay, ThioGlo1 CoA-SH fluorescence; Potency, µM (highest dose often 58.9 µM), inactives show top-dose activity change, negative = inhibition, actives largely listed as inhibitors; 390,000 tested, 0.21% active; AID 504327
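qHTS, 1536-well. 20nM enzyme, pH 7.5 HEPES/EDTA/Tween-20 buffer; 15 min compound preinc., RT. Start: 75uM H3(1-25), 70uM AcCoA, 50uM ThioGlo1. Read Ex340/Em540 at t=0 (autofluorescence flag) and t=20 min.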
TDP1 block: inhibitors of human tyrosyl-DNA phosphodiesterase TDP1; Potency, µM (doses to about 130 µM), without a hit: top-dose activity change, negative = inhibition, hits mostly inhibitors; recombinant TDP1, AlphaScreen DNA substrate cleavage; Q9NUW8; AID 485290; 350,000 tested, 0.28% active; further: nearly all actives have a fitted effect of over 40% in size
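E. coli-derived human Tdp1, 1 nM final. Cpd preinc 15 min RT; substrate 15 nM final, 5 min RT; AS bead mix 10 ug/ml final, 10 min RT. Signal loss = tyrosine-FITC cleavage. No-enzyme wells = max signal.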
TDP1 cell noCPT: qHTS for Inhibitors of human tyrosyl-DNA phosphodiesterase 1 (TDP1): qHTS in cells in absence of CPT. DT40 Tdp1-/- hTDP1 cells, no CPT, ATP luminescence, 48 h. Potency, µM (series often up to 46.2 µM), for the others: top-dose activity change, negative = growth inhibition, hits mostly inhibitors. 420,000 tested, 15% active. AID 686978, 2013; further: nearly all actives have a fitted effect of over 55% in size
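Cells were dispensed at 400 per well, compounds added by pin tool, plates incubated ≥48 hr at 37 °C, then CellTiter-Glo added for 30 min at room temperature before luminescence reading. Line: DT40 Tdp1-/- complemented with hTDP1; camptothecin omitted.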
PLK1 PBD block: PLK1 (human) polo-box domain binding inhibition. P53350. AID 720504. Plk1 PBD binding of FITC phosphopeptide, fluorescence polarization. 360,000 tested, 2.8% active. Potency, µM, for inactives: max response, negative = inhibition, most hits filed as inhibitors; further: series mostly up to about 57 µM; nearly all actives have a fitted effect of over 65% in size
VDR inh: vitamin D3 receptor (human) inhibition; P11473; VDR-SRC2-3 peptide fluorescence polarization, 2 h; 400,000 tested, 0.93% active; Potency, µM, for inactives: max response, negative = inhibition, usual class: inhibitors
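Two reagent solutions held at 4 deg C in the dark were dispensed, compounds pinned at 23 nl, and the mixture incubated 2 h at room temperature. Read-out: fluorescence polarization of VDR–SRC2-3 peptide binding.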
The depositor's hits bear a star; ? = inconclusive; · = no result shown; [ ] = dose if it differs, or a comment. The call rests on the fitted dose curve; in most records, active means well fitted curve in the direction sought with a large enough effect; inconclusive means small, poorly fitted or top-dose-only effect, or another doubt; inactive means no such curve, though single readings can be large; an effect the other way counts as inactive or inconclusive. On the % scale 0 is the no-effect control and ±100 the full control effect; potency means the concentration at half of the fitted maximal effect.

SMILES	TDP1 cell CPT	GCN5L2 inh	TDP1 block	TDP1 cell noCPT	PLK1 PBD block	VDR inh
COc1ccc(/C=C2\CCC(C3CCCC3)C2=O)cc1 (stereo unspecified)	4%	0%	·	-4%	-2%	-11%
CCCCCCCCCCCC(=O)NC(C(=O)OCC)C(O)c1cccc([N+](=O)[O-])c1 (stereo unspecified)	16µM*	-28%	6%	23µM*	-1%	-13%
CNC(=O)c1ccc2nc(Cc3ccccc3)oc2c1	-15%	-7%	-3%	-16%	·	9%
COc1cc(-c2oc3cc(O)cc(O)c3c(=O)c2OC[C@@H]2OC(O[C@@H]3O[C@@H](C)[C@H](O)[C@@H](O)[C@H]3O)[C@@H](O)[C@H](O)[C@@H]2O)ccc1O (stereo partly specified)	·	0%	15%	·	·	7%
Cc1sc2c(c1C)c(=O)n(CCc1ccccc1)c(=O)n2Cc1ccc(C(C)(C)C)cc1	6%	-8%	-2%	-13%	·	6%
COc1ccc(NC(=O)C[C@H]2C(=O)N(c3ccc(Br)cc3)C[C@@H]2CSC)cc1	?	·	·	23µM*	-16%	·
COc1cccc(N2CC(NS(=O)(=O)c3ccc4ccccc4c3)CC2=O)c1 (stereo unspecified)	-15%	-7%	·	29µM*	-2%	-1%
CC(C)OC(=O)c1c(NC(=O)c2cccc(C(F)(F)F)c2)sc2c1CCCC2	-3%	-4%	-7%[12.3 µM]	-24%	·	?
O=C1[C@H](Cc2ccccc2)NCC=CC[C@@H](c2ccco2)N1Cc1ccccc1	?	·	·	?	-9%	-19%
COc1ccc(C(=O)CSc2nnc(CN3CCCCC3)n2-c2ccc(F)cc2)cc1	21µM*	0%	2%	13µM*	-19%	-9%
CCOC(=O)c1cc(-c2ccc(OC)cc2)n(CCC(=O)Nc2ccc(OC)cc2OC)c1C	21µM*	-3%	8%	21µM*	·	-4%
CCn1c(SCC(=O)N2CCN(c3ccccc3)CC2)nnc1-c1ccoc1C	-7%	-4%	4%	-10%	-16%	10%
COc1ccccc1NC(=O)N1CCCC1C(=O)NCc1ccccc1Cl (stereo unspecified)	5%	-3%	1%	-1%	-13%	5%
O=C(COC(=O)c1ccco1)c1ccc(Cl)cc1	-90%	-3%	7%	1.3µM*	-26%	10%
CCc1nc2c(OCc3cccc(Cl)c3)cccn2c1N(C)C(=O)C(C)C	16µM*	·	·	18µM*	-10%	·
CCN(CC)S(=O)(=O)c1cc(NC(=O)Cn2ncc(Cl)c(Cl)c2=O)ccc1C	3.7µM*	?	3%	2.3µM*	-18%	0%
CC(C)c1ccc(-c2noc(C3CCCN(C(=O)c4ccc(F)cc4F)C3)n2)cc1 (stereo unspecified)	?	-13%	2%	21µM*	-12%	-7%
C[C@@H](c1ccccc1)N1C[C@@H](COCc2ccccc2)Oc2cc(N3CC[C@@H](N(C)C)C3)ccc2S1(=O)=O	?	·	·	15µM*	-7%	·
CCOc1ccccc1OCCCCn1c(-c2ccc(Cl)cc2)nc2ccccc2c1=O	?	-1%	·	-9%	·	10%
COc1ccc(CCNC(=O)Cn2cc(S(=O)(=O)Cc3ccccc3F)c3ccccc32)cc1OC	?	0%	5%	?	·	8%
O=C(c1ccc(-c2ccccc2)cc1)C1CCCN(Cc2ccncc2)C1 (stereo unspecified)	16µM*	-3%	6%	?	-12%	2%
Cc1nnc(NC(=O)CCSCCC(=O)Nc2nnc(C)s2)s1	-11%	0%	32µM*	1%	?	-15%
